Pf apPOL inh: Pf-apPOL inhibitors, biochemical, fluorescence. 210,000 compounds, 0.25% hits. AID 1794808, 2022. Plasmodium falciparum apicoplast DNA polymerase (apPOL). Recombinant Pf-apPOL, molecular beacon fluorescence, 1.5 h. inhibition, % at 10 µM
mHTT-CaM PPI inh: mutant huntingtin-calmodulin interaction inhibitors – biochemical, AlphaScreen, primary screen; inhibition, % at 15 µM; 190,000 compounds, 3.6% hits; P42858; AlphaScreen His-mHTT/GST-CaM binding, luminescence; AID 1671202, 2021;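 further: 0% = both proteins with DMSO and 100% = one protein alone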
Target sequence (P42858 whole entry, looked up, stated change not applied): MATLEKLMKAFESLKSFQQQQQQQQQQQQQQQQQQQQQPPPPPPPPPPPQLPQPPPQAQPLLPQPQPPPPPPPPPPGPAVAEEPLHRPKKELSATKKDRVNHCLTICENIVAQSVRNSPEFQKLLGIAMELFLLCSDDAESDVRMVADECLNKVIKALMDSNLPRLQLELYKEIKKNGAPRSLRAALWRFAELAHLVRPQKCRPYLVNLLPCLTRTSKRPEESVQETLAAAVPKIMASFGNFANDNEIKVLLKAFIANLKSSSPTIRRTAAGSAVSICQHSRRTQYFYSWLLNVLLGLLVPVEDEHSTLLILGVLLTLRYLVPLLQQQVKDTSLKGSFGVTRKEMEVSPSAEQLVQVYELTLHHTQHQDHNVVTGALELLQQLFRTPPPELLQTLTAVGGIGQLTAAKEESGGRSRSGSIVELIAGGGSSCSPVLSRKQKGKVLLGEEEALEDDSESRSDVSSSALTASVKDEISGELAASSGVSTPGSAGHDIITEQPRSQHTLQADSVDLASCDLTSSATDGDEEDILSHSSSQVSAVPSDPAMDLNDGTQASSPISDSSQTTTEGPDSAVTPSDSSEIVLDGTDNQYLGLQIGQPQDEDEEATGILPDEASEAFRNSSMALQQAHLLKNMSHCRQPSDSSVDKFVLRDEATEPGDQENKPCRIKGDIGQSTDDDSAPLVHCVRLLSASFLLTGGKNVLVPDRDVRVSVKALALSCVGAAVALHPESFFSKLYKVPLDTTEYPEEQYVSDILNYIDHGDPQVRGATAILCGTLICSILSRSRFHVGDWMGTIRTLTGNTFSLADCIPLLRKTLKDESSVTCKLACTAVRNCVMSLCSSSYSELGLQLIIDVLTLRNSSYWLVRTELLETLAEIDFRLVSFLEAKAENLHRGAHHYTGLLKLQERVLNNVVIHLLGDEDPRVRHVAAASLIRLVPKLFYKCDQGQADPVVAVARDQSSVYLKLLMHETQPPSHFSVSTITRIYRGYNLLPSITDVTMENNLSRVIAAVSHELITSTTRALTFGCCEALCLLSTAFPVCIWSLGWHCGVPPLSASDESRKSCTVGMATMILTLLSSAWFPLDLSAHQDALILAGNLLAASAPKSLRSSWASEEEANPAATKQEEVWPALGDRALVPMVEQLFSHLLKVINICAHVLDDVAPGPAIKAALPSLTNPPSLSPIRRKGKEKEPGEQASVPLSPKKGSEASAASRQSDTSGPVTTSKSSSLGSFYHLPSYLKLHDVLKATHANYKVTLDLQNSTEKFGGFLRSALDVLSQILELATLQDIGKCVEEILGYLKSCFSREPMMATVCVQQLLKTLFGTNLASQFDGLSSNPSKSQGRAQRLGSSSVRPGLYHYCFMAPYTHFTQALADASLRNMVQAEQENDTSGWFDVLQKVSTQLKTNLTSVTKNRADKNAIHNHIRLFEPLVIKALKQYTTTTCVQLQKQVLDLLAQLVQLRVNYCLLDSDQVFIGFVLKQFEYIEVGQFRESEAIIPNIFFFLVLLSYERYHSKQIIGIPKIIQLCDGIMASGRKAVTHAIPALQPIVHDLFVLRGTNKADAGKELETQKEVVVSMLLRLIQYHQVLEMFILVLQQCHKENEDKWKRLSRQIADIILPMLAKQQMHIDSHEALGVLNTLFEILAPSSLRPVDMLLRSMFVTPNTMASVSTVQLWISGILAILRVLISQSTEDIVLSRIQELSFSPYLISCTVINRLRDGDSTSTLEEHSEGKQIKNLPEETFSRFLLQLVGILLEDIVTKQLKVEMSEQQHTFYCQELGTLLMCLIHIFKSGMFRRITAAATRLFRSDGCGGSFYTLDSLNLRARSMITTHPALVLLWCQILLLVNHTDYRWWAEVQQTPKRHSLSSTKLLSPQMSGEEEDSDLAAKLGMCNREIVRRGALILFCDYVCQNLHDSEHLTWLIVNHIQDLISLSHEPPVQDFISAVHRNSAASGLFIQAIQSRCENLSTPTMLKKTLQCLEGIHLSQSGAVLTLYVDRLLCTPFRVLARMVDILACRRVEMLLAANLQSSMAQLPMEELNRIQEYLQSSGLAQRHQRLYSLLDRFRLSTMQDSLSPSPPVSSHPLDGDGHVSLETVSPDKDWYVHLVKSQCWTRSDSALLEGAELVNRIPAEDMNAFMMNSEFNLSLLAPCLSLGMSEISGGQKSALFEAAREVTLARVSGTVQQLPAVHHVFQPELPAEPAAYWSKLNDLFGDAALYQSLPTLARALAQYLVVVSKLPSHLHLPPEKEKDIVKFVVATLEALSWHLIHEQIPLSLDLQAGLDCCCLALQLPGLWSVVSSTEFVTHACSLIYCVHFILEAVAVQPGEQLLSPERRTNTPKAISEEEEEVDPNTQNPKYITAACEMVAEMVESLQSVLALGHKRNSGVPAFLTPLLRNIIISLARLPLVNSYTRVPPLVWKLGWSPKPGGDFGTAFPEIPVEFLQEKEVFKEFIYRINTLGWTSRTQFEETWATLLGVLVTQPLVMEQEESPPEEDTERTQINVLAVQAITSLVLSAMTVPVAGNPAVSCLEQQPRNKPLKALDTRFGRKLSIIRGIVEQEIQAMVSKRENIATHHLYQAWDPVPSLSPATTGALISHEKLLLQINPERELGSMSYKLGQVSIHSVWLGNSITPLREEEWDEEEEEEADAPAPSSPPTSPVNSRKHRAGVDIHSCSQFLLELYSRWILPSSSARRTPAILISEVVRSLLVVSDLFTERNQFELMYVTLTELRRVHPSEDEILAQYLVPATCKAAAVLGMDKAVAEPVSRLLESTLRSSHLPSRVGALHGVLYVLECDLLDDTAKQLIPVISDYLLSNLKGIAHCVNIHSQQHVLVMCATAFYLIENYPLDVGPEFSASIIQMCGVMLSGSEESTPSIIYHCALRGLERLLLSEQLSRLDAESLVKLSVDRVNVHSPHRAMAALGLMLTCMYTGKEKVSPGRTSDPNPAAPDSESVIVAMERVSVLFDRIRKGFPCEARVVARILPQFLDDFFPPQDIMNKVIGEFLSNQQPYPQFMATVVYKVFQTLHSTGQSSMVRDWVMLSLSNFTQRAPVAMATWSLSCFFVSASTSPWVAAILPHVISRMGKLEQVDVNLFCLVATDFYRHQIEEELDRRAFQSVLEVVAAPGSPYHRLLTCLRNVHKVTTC
* hit, by the source's call. The sample as a whole holds a higher share of hits than the screen did. No stated cut-off is given here; in the data, active means inhibition above about 50%; inactive means the rest.

Results for COc1c2ccoc2nc2c(OC)c(OC(C)=O)ccc12 ?
Pf apPOL inh: 1; mHTT-CaM PPI inh: -1

How did CN1C(=O)S/C(=C/c2ccc(Oc3ccc([N+](=O)[O-])cc3[N+](=O)[O-])cc2)C1=O do in these assays?
Pf apPOL inh: -3; mHTT-CaM PPI inh: 5

How did CCCCN(CC)CCNC(=O)C1c2ccccc2C(=O)N(CCOC)C1c1ccc(F)cc1 (centres undefined) do in these assays?
Pf apPOL inh: -4; mHTT-CaM PPI inh: 7

How did Cc1cc(C2C3=C(CC(C)(C)CC3=O)N=C3c4ccccc4C(=O)C32)cc(C)c1O (centres undefined) do in these assays?
Pf apPOL inh: 0; mHTT-CaM PPI inh: 38

Results for Fc1ccc(C2CC(c3ccccc3OC(F)F)n3ncnc3N2)cc1 (centres undefined) ?
Pf apPOL inh: -3; mHTT-CaM PPI inh: 16

What do the screens show for `O=c1[nH]nc(SCc2cccc(Oc3ccccc3)c2)c(=O)[nH]1`?
Pf apPOL inh: 72*; mHTT-CaM PPI inh: 7

Results for Cc1cccc(C(=O)Sc2n[nH]c(=O)[nH]c2=O)c1 ?
Pf apPOL inh: -12; mHTT-CaM PPI inh: 70*

What do the screens show for `CCCCn1nnc2ccc(N3CCOCC3)cc2c1=O`?
Pf apPOL inh: -3; mHTT-CaM PPI inh: 12

Results for COc1ccc(-c2[nH]nc3c2C(c2ccc(C(F)(F)F)cc2)C(C#N)=C(N)O3)cc1OC (centres undefined) ?
Pf apPOL inh: 1; mHTT-CaM PPI inh: 100*

What do the screens show for `N#CC1=C(N)Oc2n[nH]c(-c3cccs3)c2C1c1ccc([N+](=O)[O-])s1` (centres undefined)?
Pf apPOL inh: -1; mHTT-CaM PPI inh: 55*

How did O=C1OC(c2ccc(Cl)cc2)=N/C1=C\c1cc(Br)cs1 do in these assays?
Pf apPOL inh: -2; mHTT-CaM PPI inh: -1

Results for CCOc1ccc(C(=O)N2CCC3(CC2)NC(=O)c2cc(Cl)ccc2N3C)cc1 ?
Pf apPOL inh: -1; mHTT-CaM PPI inh: -9

Results for COc1ccc(OC)c(Nc2ncc3c(n2)CCN(Cc2ccc(OC)cc2OC)C3)c1 ?
Pf apPOL inh: -3; mHTT-CaM PPI inh: 91*

Results for Cc1ccc2n1CCN(C(=O)Nc1ccc(F)c(Cl)c1)C2C(C)C (centres undefined) ?
Pf apPOL inh: -8; mHTT-CaM PPI inh: 62*

Results for CCC(CO)NC(=O)C(=O)NCCC1=CCCCC1 (centres undefined) ?
Pf apPOL inh: -2; mHTT-CaM PPI inh: -2

How did CCOc1ccc(Nc2nc(-c3ccccn3)cs2)cc1 do in these assays?
Pf apPOL inh: -3; mHTT-CaM PPI inh: 99*

How did CCn1ccc2sc(C)c(C(=O)NCc3ccccc3)c2c1=O do in these assays?
Pf apPOL inh: -5; mHTT-CaM PPI inh: 0

Results for COc1ccc(C2CC(=O)Oc3cc(OC)ccc32)cc1 (centres undefined) ?
Pf apPOL inh: -2; mHTT-CaM PPI inh: 0

Results for c1cc(-c2nc3ccccc3[nH]2)nc(-c2nc3ccccc3[nH]2)c1 ?
Pf apPOL inh: 24; mHTT-CaM PPI inh: 78*

What do the screens show for `COc1ccccc1C(=O)Nc1nnc(C2CC(=O)N(c3ccccc3)C2)o1` (centres undefined)?
Pf apPOL inh: -2; mHTT-CaM PPI inh: 17

What do the screens show for `CS(=O)(=O)Oc1cc2c(cc1[N+](=O)[O-])OCO2`?
mHTT-CaM PPI inh: -4

What do the screens show for `O=C1OC(c2ccc(Cl)cc2)=C/C1=C\c1ccco1`?
Pf apPOL inh: -4; mHTT-CaM PPI inh: 20

How did Cc1ccc(/C=C2/C(=N)N3C(SCC(C)C)=NSC3=NC2=O)o1 do in these assays?
Pf apPOL inh: -17; mHTT-CaM PPI inh: -3

What do the screens show for `O=c1[nH]c2c(s1)C1c3ccccc3OC3CCCC(S2)C31` (centres undefined)?
Pf apPOL inh: -52; mHTT-CaM PPI inh: 52*

How did CC1=NN(c2ccccc2)C(=O)/C1=C/c1ccc([N+](=O)[O-])cc1 do in these assays?
Pf apPOL inh: -3; mHTT-CaM PPI inh: 33

How did CC(=O)Nc1ccc(NC(NC(=O)c2cccs2)C(=O)c2ccccc2)cc1 (centres undefined) do in these assays?
Pf apPOL inh: -5; mHTT-CaM PPI inh: 9

Results for COc1ccccc1N1CCN(C(=O)c2ccc(-c3cccnc3)nc2)CC1 ?
Pf apPOL inh: -2; mHTT-CaM PPI inh: 4

What do the screens show for `O=C1CCCC2=C1C(c1cccc(Cl)c1)C1C(=O)c3ccccc3C1=N2` (centres undefined)?
Pf apPOL inh: -10; mHTT-CaM PPI inh: 4

Results for Oc1ccc(-c2[nH]ncc2-c2ccccc2)c(O)c1O ?
Pf apPOL inh: -3; mHTT-CaM PPI inh: 96*

What do the screens show for `Cn1c(=O)c([N+](=O)[O-])c(N2CCN(Cc3ccc(Cl)cc3Cl)CC2)c2ccccc21`?
Pf apPOL inh: -2; mHTT-CaM PPI inh: 28

Results for O=C(CCn1c(=O)oc2ccccc21)Nc1cc(C(F)(F)F)cc(C(F)(F)F)c1 ?
Pf apPOL inh: -10

How did CCNS(=O)(=O)c1cccc2c1C(=O)c1ccccc1C2=O do in these assays?
Pf apPOL inh: 4; mHTT-CaM PPI inh: 12

Results for CCc1onc(C)c1C1CCCN1C(=O)c1cc(C2CCCCC2)no1 (centres undefined) ?
Pf apPOL inh: -1; mHTT-CaM PPI inh: -6

What do the screens show for `CCCC(=O)N1CCc2c(c(COCc3ccc(C)cc3)nn2C)C1`?
Pf apPOL inh: -6; mHTT-CaM PPI inh: 3

How did NC(=O)N1c2ccccc2C=Cc2ccccc21 do in these assays?
Pf apPOL inh: 2

Results for NS(=O)(=O)c1ccc2c(c1)C1C=CCC1C(c1cccc3ccccc13)N2 (centres undefined) ?
mHTT-CaM PPI inh: 94*

What do the screens show for `Cn1cccc1/C=C1\CN(Cc2ccccc2)C/C(=C\c2cccn2C)C1=O`?
Pf apPOL inh: -4; mHTT-CaM PPI inh: 99*

What do the screens show for `CN1C2CCC1C(=Cc1ccc(F)cc1)C(=O)C2=Cc1ccc(F)cc1`?
Pf apPOL inh: 13

What do the screens show for `CS(=O)(=O)N(CC(=O)Nc1ccccc1)c1cc(C(F)(F)F)ccc1Cl`?
Pf apPOL inh: -2; mHTT-CaM PPI inh: 6

Results for Clc1ccc(-c2csc(Nc3ccccc3)n2)s1 ?
Pf apPOL inh: -2
